About 13,000 (27%) of roughly 48,000 compounds showed an effect of 50% or more. The list shows a part of the results.
Each molecule was assayed on Wolbachia pipientis (assay: Anti-Wolbachia Cell-Based Screen). Conditions: 5 µM.
Type: functional
Set-up: scale not given: in the data most compounds retested in dose-response had high values

In order of rising “Percent Effect” value:
1. CCCn1ncc(-c2nc3c(cnn3CC)[nH]2)c1C  -25.23%
2. CN1CC(=O)N(c2cccnc2)CC12CCN(C(=O)C1CCCCC1)C2.O=C(O)C(F)(F)F.O=C(O)C(F)(F)F (stereo not given)  -22.33%
3. N#CCCCn1nnc(C2(NC(=O)c3ccccc3)CCCC2)n1  -18.68%
4. N#Cc1ccnc(N2CCN(CC(O)c3ccc(F)c(F)c3)CC2)c1 (stereo not given)  -18.53%
5. CC(Cn1ccnc1)NC(=O)NCCNC(=O)C(C)C (stereo not given)  -18.32%
6. CNC(=O)NC(=O)C(C)N1CCN(C2CCCC2)CC1 (stereo not given)  -18%
7. O=C(CCNC(=O)NC1CCN(C2CC2)CC1)NCc1ccccc1  -15.75%
8. Cc1noc(CCNC(=O)c2ccc(N(C)C)c(F)c2)n1  -15.61%
9. CC(C)c1cc(NCC(O)c2ccc(F)cc2)n2nccc2n1 (stereo not given)  -15.19%
10. CCc1cc(N[C@H]2CC[C@H](O)CC2)n2nc(C)c(C)c2n1  -14.47%
11. Cc1cnn(CCC(=O)Nc2cccnc2N2CCC(CO)CC2)c1  -13.92%
12. CN(C)C(=O)c1ccccc1NC(=O)N(C)Cc1ccccc1O  -13.22%
13. Cc1cc(C(=O)N(CCN(C)C)Cc2ccc(Cl)cc2)no1  -11.55%
14. O=C1CN(C(=O)c2cc(-c3ccco3)nc3c(Cl)cccc23)CCN1  -11.35%
15. CCc1nccc(CN2CCC(CNC(=O)Nc3ccccc3)C2)n1 (stereo not given)  -10.66%
16. CSCC(=O)NC1CCN(C(C)c2ccccc2)CC1 (stereo not given)  -9.489%
17. CN(Cc1ccc(F)c(F)c1)C(=O)CCc1nc(-c2nnc[nH]2)no1  -9.092%
18. CCc1nc(CCNc2ncccc2C#N)sc1C  -8.813%
19. COc1cc(CNC(=O)Nc2nncs2)ccc1O  -8.608%
20. O=C(NC1CCS(=O)(=O)c2ccccc21)c1sccc1C1CC1 (stereo not given)  -7.789%
21. Cc1oncc1C(=O)N1CCC2(C1)CN(c1cccnc1)C(=O)CN2C (stereo not given)  -7.65%
22. CC(=O)NCC1CCN(C(=O)NCc2ccc3c(c2)OCCO3)CC1  -6.191%
23. O=C(NCc1cc(O)ncn1)C1COc2ccccc2C1 (stereo not given)  -5.183%
24. Cc1ccc2cc(C(=O)N3CCS(=O)(=O)CC3)[nH]c2c1  -4.814%
25. CN(C)CCN(Cc1ccc(Cl)cc1)C(=O)c1ccncc1  -4.798%
26. Cc1nc(CCCNC(=O)C2CC(=O)N(C(C)(C)C)C2)sc1C (stereo not given)  -4.767%
27. Cc1ccc(N2CCO[C@H]3CN(Cc4cc(C)on4)CC[C@H]3C2=O)cn1.O=C(O)C(F)(F)F.O=C(O)C(F)(F)F  -4.354%
28. Cc1ccc(CNC(=O)Nc2nncs2)n1C  -4.226%
29. Cc1noc([C@@H](C)NCc2ccc(F)cc2)c1C(=O)O.Cl  -4.042%
30. CCNC(=O)N1CCCC(c2noc(CC)n2)C1 (stereo not given)  -3.898%
31. Cc1cc(C(=O)N2CCC3(CC2)COCCN(c2cccnc2)C3)[nH]n1.O=C(O)C(F)(F)F  -3.174%
32. CCn1nc(CC(C)C)cc1C(=O)N1C[C@H](O)[C@@H](N2CCCCC2)C1  -3.036%
33. CCN(C)c1ccc(CNC(=O)CCn2cc(C)cn2)cc1F  -2.464%
34. O=C1CN(Cc2nnc(-c3ccccc3Br)o2)CCN1  -2.201%
35. O=C1N(CCCc2ccccc2)CCCC1(O)CNCc1ccccc1 (stereo not given)  -2.179%
36. Cc1csc2ncn(C(C)Cc3cccnc3)c(=O)c12 (stereo not given)  -2.167%
37. Cc1noc(C)c1C(=O)NCc1ccnc(OCC(F)(F)F)c1  -2.057%
38. O=C(c1ccc(N2CCCC2)nn1)N1CCCc2cc(F)c(F)cc21  -2.029%
39. COCCN(c1ccncc1)S(=O)(=O)c1cc(C)c(F)cc1F  -2.029%
40. Cc1ccc(CNC(=O)NCc2csc(C)n2)cn1  -1.986%
41. Cn1cccc1C(=O)N1CCCCC12CC(=O)N(c1cccnc1)C2.O=C(O)C(F)(F)F (stereo not given)  -1.407%
42. Cc1ccc(OC2(C(=O)O)CCN(C(=O)c3ccoc3C)CC2)cn1  -1.307%
43. CCOCCCC(=O)NC1CCN(C(C)c2ccccc2)CC1 (stereo not given)  -0.8786%
44. Cc1ccc2cc(C(=O)N3CCN(C(=O)c4ccoc4)CC3)[nH]c2c1  0.1699%
45. NC(=O)CN(Cc1cccc(Oc2ccccc2)c1)C(=O)C1CC1  0.4693%
46. CCN(CC1CCCCO1)C(=O)CCNC(=O)c1ccccc1F (stereo not given)  0.5335%
47. CCN(Cc1csc(CS(C)(=O)=O)n1)c1cccc(F)c1  0.8671%
48. CN(Cc1ccc(Cl)c(F)c1)C(=O)CCc1ccncc1  0.9629%
49. CCc1nc(C2CCCN(C(=O)CN(C)S(C)(=O)=O)C2)no1 (stereo not given)  1.006%
50. COC(=O)c1cc(NC2CCN(CC(F)(F)F)C2=O)ccc1C (stereo not given)  1.107%
51. O=C(Nc1ccc(-n2cccn2)cc1)N1C[C@H](O)[C@@H](N2CCOCC2)C1  1.189%
52. COCC(=O)N(C)Cc1ccc(OCc2cccs2)cc1  1.693%
53. CN1CCC(N(C)C(=O)CCc2ccc(F)c(F)c2)C1=O (stereo not given)  2.381%
54. COc1cccc(-n2nnc(C(=O)N3CCNC(=O)C3)c2C)c1  2.603%
55. Cc1ccc(CNC(=O)Nc2cc(C(F)(F)F)c[nH]c2=O)cn1  3.357%
56. COc1ccc(CN[C@@H]2CO[C@H](CNC(=O)N3CCOCC3)[C@H]2O)cc1  3.527%
57. Cc1csc2c(=O)n(C(C)Cc3cccnc3)cnc12 (stereo not given)  4.44%
58. Cc1cnn(-c2cccc(N3CCN(c4cc(C)nc(C)n4)CC3)n2)c1  4.719%
59. COCC1CCN(Cc2cc(O)c3c(C)ccc(C)c3n2)CC1  5.678%
60. CCN(CC)C(=O)Cn1cc(C(=O)NCCc2scnc2C)nn1  5.922%
61. COCCN(CC1CCCO1)C(=O)CCNC(=O)c1ccccc1F (stereo not given)  6.163%
62. CCc1nc(C2CCCN(C(=O)c3c[nH]c(C(C)C)n3)C2)no1 (stereo not given)  7.02%
63. O=C(c1ccc(F)cc1F)N1C[C@@H](O)[C@H](N2CCOCC2)C1  7.48%
64. CCc1nc(C2CCCN(C(=O)C3=NN(C(C)C)C(=O)CC3)C2)no1 (stereo not given)  7.741%
65. COc1cc(CNC(=O)C(C)SC)cc(Br)c1OC (stereo not given)  11.13%
66. CN(C)[C@H]1CN(C(=O)c2ccc3sc4c(c3c2)CCNC4=O)C[C@@H]1O  13.68%
67. CNc1cc(C)nc(NCc2cc(C)cc3c(C)c(C)[nH]c23)n1  13.77%
68. CN(C)c1ccc(CCCNC(=O)Nc2ccc(C#N)cc2)cc1  14.16%
69. COc1ccccc1OCc1cc(C(=O)N2C[C@H](O)[C@@H](N(C)C)C2)n[nH]1  14.49%
70. CN(C)C(=O)Cc1ccccc1NCc1nc(Cc2ccccc2)no1  16.45%
71. CN(CCc1ccccn1)[C@@H]1CCN(c2cccc(C#N)n2)C[C@H]1O  16.97%
72. Cc1nc(CN2CCCn3c(nc(Cn4ccnc4)cc3=O)C2)cs1  17.01%
73. Cc1csc2c(=O)n(CCN3CCC(c4ccccc4)CC3)cnc12  21.54%
74. COc1cc(C)ccc1OCCN1CC[C@@]2(O)CCNC[C@H]2C1  28.12%
75. CN1CCN([C@@H]2CN(C(=O)c3cc4ccc(F)cc4[nH]3)C[C@H]2O)CC1  68.22%
76. Cc1noc(C(C)C)c1C(=O)NCc1ccc(N(C)C)c(F)c1  78.48%
77. Cc1noc(C(C)C)c1C(=O)NCc1ccc2c(c1)OCCO2  83.78%
78. Cc1ccc(CNC(=O)Nc2nccs2)cn1  93.38%
79. CCN(CC1CCCO1)C(=O)NCCNC(=O)c1ccccc1F (stereo not given)  93.7%
80. CCC(CO)n1cnc2scc(C)c2c1=O (stereo not given)  100.6%
81. Cc1noc(CCCC(=O)N(CCC(=O)O)Cc2ccc(F)c(F)c2)n1  101.8%
82. CN1CCN([C@@H]2CN(C(=O)c3cc4cccc(F)c4[nH]3)C[C@H]2O)CC1  104.7%
83. Cc1ccc(CNC(=O)Nc2nncs2)cn1  108.3%
84. CN1CC(=O)N(c2cccnc2)CC12CCN(C(=O)c1cccn1C)C2.O=C(O)C(F)(F)F.O=C(O)C(F)(F)F (stereo not given)  108.5%
85. CCc1nc(C2CCCN(C(=O)NC3CC3)C2)no1 (stereo not given)  109.2%
86. O=C(c1cc2cccc(F)c2[nH]1)N1C[C@@H](O)[C@H](N2CCOCC2)C1  110.4%
87. CCc1nc(C2CCCN(C(=O)NCCOC)C2)no1 (stereo not given)  110.5%
88. CCC(Cn1ccnc1)n1cnc2scc(C)c2c1=O (stereo not given)  110.7%
89. COCC(=O)N(C)Cc1ccc(F)c(F)c1  111.3%
90. Cc1cc(C(=O)N2CCC3(C2)CN(c2cccnc2)C(=O)CN3C)[nH]n1.O=C(O)C(F)(F)F.O=C(O)C(F)(F)F (stereo not given)  112%
91. CC1CCN(CC(=O)NC2CCN(C(C)c3ccccc3)CC2)CC1.Cl (stereo not given)  112.7%
92. CCc1nc(C2CCCN(C(=O)C(C)(C)NS(C)(=O)=O)C2)no1 (stereo not given)  113.6%
93. CN(C)[C@@H]1CN(C(=O)c2cc3cccc(F)c3[nH]2)C[C@H]1O  116.9%
94. CCc1nc(C2CCCN(C(=O)CC3CCOCC3)C2)no1 (stereo not given)  122.8%
95. CCc1nc(C2CCCN(C(=O)NC(C)C)C2)no1 (stereo not given)  123.4%
96. O=C(c1cc2cccc(F)c2[nH]1)N1C[C@@H](O)[C@H](N2CCCC2)C1  132.3%
97. Cc1c(C)c2c(c(C)c1O)CC[C@](C)(C(=O)O)O2 [(R)-TROLOX]  132.5%
98. CCC(Cn1ccnc1)n1cnc2c(C)csc2c1=O (stereo not given)  163.7%
99. O=C(O)CCN(Cc1ccc(F)c(F)c1)C(=O)C1CC1  170.7%
100. CCC(=O)N(CCN(C)C)Cc1ccc(F)c(F)c1  182.8%

From ChEMBL document CHEMBL3988442, “University of Dundee, Small-Polar-MMV Screening Library” (2021)
